Measured values published in ChEMBL document CHEMBL4513146, “CO-ADD screening of Karazin Kharkiv National University (Ukraine) compounds”.
Results with a measured potency or affinity are listed apart.

What was measured:
Klebsiella pneumoniae = settings: Concentration 32 ug.mL-1;; ASSAY_TEST Inhibition of Bacterial Growth; detection method Absorption (OD600); MEDIA CAMHB; plate type 384well; NBS; CORNING #3640; time 18 hr
Candida albicans = settings: Concentration 32 ug.mL-1; ASSAY_TEST Inhibition of Fungal Growth; detection method Absorption (OD530)
Cryptococcus neoformans = settings: Concentration 32 ug.mL-1; ASSAY_TEST Inhibition of Fungal Growth; detection method Resazurin; Absorption (OD600-OD570); plate type 384well; NBS; CORNING #3640

CCc1ccc(NC(=O)Cn2nc3cc(C)nc(Nc4ccc(F)c(C)c4)n3c2=O)cc1
Inhibition (Klebsiella pneumoniae): 8.35%
Inhibition (Candida albicans): 8.83%
Inhibition (Cryptococcus neoformans): -9.39%

Cc1cc(C)cc(NC(=O)Cn2nc3ccc(SCc4ccc(Cl)cc4)nn3c2=O)c1
Inhibition (Klebsiella pneumoniae): -2.52%
Inhibition (Candida albicans): 46.75%
Inhibition (Cryptococcus neoformans): -25.54%

Cc1cc(C)cc(Oc2nccn3c(=O)n(CC(=O)Nc4cccc(Cl)c4)nc23)c1
Inhibition (Klebsiella pneumoniae): 0.09%
Inhibition (Candida albicans): 0.52%
Inhibition (Cryptococcus neoformans): -3.38%

Cc1ccc(NC(=O)Cn2nc3c4cc(-c5ccc(C)c(C)c5)nn4ccn3c2=O)c(Cl)c1
Inhibition (Klebsiella pneumoniae): 13.54%
Inhibition (Candida albicans): -1.09%
Inhibition (Cryptococcus neoformans): -13%

COc1ccc(-c2cc3c4nn(CC(=O)Nc5ccc(OC)cc5OC)c(=O)n4ccn3n2)cc1
Inhibition (Klebsiella pneumoniae): 12.55%
Inhibition (Candida albicans): 0.69%
Inhibition (Cryptococcus neoformans): -8.54%

COc1ccc(NC(=O)Cn2nc3c(N4CC(C)CC(C)C4)nccn3c2=O)c(OC)c1 (centres undefined)
Inhibition (Klebsiella pneumoniae): 17.76%
Inhibition (Candida albicans): 1.51%
Inhibition (Cryptococcus neoformans): -7.52%

Cc1ccc(F)cc1NC(=O)CSc1nc2ccccc2n2c(C(C)C)nnc12
Inhibition (Klebsiella pneumoniae): 9.62%
Inhibition (Candida albicans): 0.82%
Inhibition (Cryptococcus neoformans): -18.14%

Cc1ccccc1CSc1nnc2c(=O)n(-c3ccc(F)cc3)ccn12
Inhibition (Klebsiella pneumoniae): 9.44%
Inhibition (Candida albicans): 1.51%
Inhibition (Cryptococcus neoformans): -10.33%

CCc1ccc(NC(=O)Cn2nc3c(=O)n(-c4ccc(Br)cc4)ccn3c2=O)cc1
Inhibition (Klebsiella pneumoniae): -9.6%
Inhibition (Candida albicans): 4.29%
Inhibition (Cryptococcus neoformans): -8.7%

Cc1ccc(NC(=O)CSc2nc3ccccc3n3cnnc23)c(Br)c1
Inhibition (Klebsiella pneumoniae): 0.14%
Inhibition (Candida albicans): 3.27%
Inhibition (Cryptococcus neoformans): -26.85%

Cc1nnc2ccc(S(=O)(=O)N(Cc3ccccc3)c3ccc(F)cc3)cn12
Inhibition (Klebsiella pneumoniae): 4.54%
Inhibition (Candida albicans): 1.53%
Inhibition (Cryptococcus neoformans): -1.68%

CCc1ccc(N(Cc2cccc(OC)c2)S(=O)(=O)c2cccn3c(C)nnc23)cc1
Inhibition (Klebsiella pneumoniae): -1.7%
Inhibition (Candida albicans): -0.37%
Inhibition (Cryptococcus neoformans): -7.84%

CCCc1nnc2c(=O)n(CC(=O)Nc3ccc(C#N)cc3)c3ccccc3n12
Inhibition (Klebsiella pneumoniae): 0.24%
Inhibition (Candida albicans): 1.16%
Inhibition (Cryptococcus neoformans): -7.04%

O=c1c2sccc2n2c(=O)n(Cc3ccccc3Cl)nc2n1Cc1cccs1
Inhibition (Klebsiella pneumoniae): -3.57%
Inhibition (Candida albicans): 32.61%
Inhibition (Cryptococcus neoformans): -5.81%

O=C(CSc1nnc2c(=O)n(-c3ccccc3)ccn12)c1ccc(F)cc1
Inhibition (Klebsiella pneumoniae): 11%
Inhibition (Candida albicans): 4.07%
Inhibition (Cryptococcus neoformans): -7.83%

COc1ccc(-c2cc3c4nn(CC(=O)Nc5ccccc5Cl)c(=O)n4ccn3n2)cc1
Inhibition (Klebsiella pneumoniae): 4.39%
Inhibition (Candida albicans): 6.88%
Inhibition (Cryptococcus neoformans): -15.65%

Cc1c(Cl)cccc1-n1ccn2c(=O)n(Cc3ccc(F)cc3)nc2c1=O
Inhibition (Klebsiella pneumoniae): -1.56%
Inhibition (Candida albicans): 6.3%
Inhibition (Cryptococcus neoformans): -16.32%

COc1ccc(-n2ccn3c(SCC(=O)N4CCN(c5ccccc5F)CC4)nnc3c2=O)cc1
Inhibition (Klebsiella pneumoniae): 15.6%
Inhibition (Candida albicans): 2.59%
Inhibition (Cryptococcus neoformans): -14.55%

O=c1n(Cc2nc(-c3ccc(Br)cc3)no2)nc2ccc(-c3ccccc3)nn12
Inhibition (Klebsiella pneumoniae): 7.97%
Inhibition (Candida albicans): 1.04%
Inhibition (Cryptococcus neoformans): -15.1%

COC(=O)c1cccc(NC(=O)Cn2nc3c(N4CCCCCC4)nccn3c2=O)c1
Inhibition (Klebsiella pneumoniae): 3.15%
Inhibition (Candida albicans): 2.05%
Inhibition (Cryptococcus neoformans): -12.46%

Cc1cc(C)cc(Oc2nccn3c(=O)n(CC(=O)Nc4ccc(Cl)cc4F)nc23)c1
Inhibition (Klebsiella pneumoniae): 14.33%
Inhibition (Candida albicans): 0.59%
Inhibition (Cryptococcus neoformans): -7.4%

CSc1cccc(NC(=O)Cn2nc3c(Sc4ccc(C)cc4C)nccn3c2=O)c1
Inhibition (Klebsiella pneumoniae): -1.53%
Inhibition (Candida albicans): 2.24%
Inhibition (Cryptococcus neoformans): -22%

COc1ccc(-c2cc3c4nn(CC(=O)Nc5c(C)cc(C)cc5C)c(=O)n4ccn3n2)cc1
Inhibition (Klebsiella pneumoniae): 6.07%
Inhibition (Candida albicans): -1.73%
Inhibition (Cryptococcus neoformans): -15.2%

CC(C)c1nnc2c(=O)n(CC(=O)Nc3ccc(Br)cc3)c3ccccc3n12
Inhibition (Klebsiella pneumoniae): 14.25%
Inhibition (Candida albicans): 2.31%
Inhibition (Cryptococcus neoformans): -6.21%

Cc1nnc2c(=O)n(CC(=O)Nc3ccc(C(C)C)cc3)c3ccccc3n12
Inhibition (Klebsiella pneumoniae): 15.67%
Inhibition (Candida albicans): 5.98%
Inhibition (Cryptococcus neoformans): -14.04%

COc1cccc(-n2ccn3c(SCC(=O)c4ccc(OC)c(OC)c4)nnc3c2=O)c1
Inhibition (Klebsiella pneumoniae): 7.59%
Inhibition (Candida albicans): 4.83%
Inhibition (Cryptococcus neoformans): -8.41%

O=C(CSc1nc2ccccc2n2cnnc12)Nc1cc(C(F)(F)F)ccc1Cl
Inhibition (Klebsiella pneumoniae): 4.72%
Inhibition (Candida albicans): 15.89%
Inhibition (Cryptococcus neoformans): -19.78%

CCOC(=O)c1ccc(NC(=O)Cn2nc3c4cc(-c5ccc(C)cc5)nn4ccn3c2=O)cc1
Inhibition (Klebsiella pneumoniae): -1.86%
Inhibition (Candida albicans): 7.19%
Inhibition (Cryptococcus neoformans): -28.56%
